Values without a mark were called inactive. Inconclusive results are not listed. Entries that show only a call come without a potency. Calls of active or inactive are those of the source. Unless noted, the call rests on the fitted dose curve.
Tests used:
[1] = Nuclear factor erythroid 2-related factor 2/antioxidant responsive element (Nrf2/ARE) small molecule agonists: qHTS cell viability counter screen in human keratinocytes (AID 1919968; active means well fitted curve in the direction sought with a large enough effect in the repeat runs; an effect the other way counts as inactive or inconclusive; further: nearly all actives have a fitted effect of over 55% in size)
In short: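 After a 5 h attachment period, ARE-reporter keratinocytes were dosed with compounds in DMSO and then cultured 23 h at 37 C. Cell viability came from CellTiter-Fluor signal read after a further 1 h.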

[2] = Nuclear factor erythroid 2-related factor 2/antioxidant responsive element (Nrf2/ARE) small molecule agonists: luciferase reporter gene qHTS assay in human keratinocytes (AID 1919969); further: nearly all actives have a fitted effect of over 35% in size
[3] = target: Gonadotropin-releasing hormone receptor (Homo sapiens) (UniProt P30968); assay: Human gonadotropin-releasing hormone receptor (GnRHR) small molecule agonists, calcium flux assay in GnRHR-HEK293 cells (AID 1920063); further: nearly all actives have a fitted effect of over 35% in size
Gonadotropin-releasing hormone receptor (Homo sapiens), sequence (P30968 whole entry, looked up): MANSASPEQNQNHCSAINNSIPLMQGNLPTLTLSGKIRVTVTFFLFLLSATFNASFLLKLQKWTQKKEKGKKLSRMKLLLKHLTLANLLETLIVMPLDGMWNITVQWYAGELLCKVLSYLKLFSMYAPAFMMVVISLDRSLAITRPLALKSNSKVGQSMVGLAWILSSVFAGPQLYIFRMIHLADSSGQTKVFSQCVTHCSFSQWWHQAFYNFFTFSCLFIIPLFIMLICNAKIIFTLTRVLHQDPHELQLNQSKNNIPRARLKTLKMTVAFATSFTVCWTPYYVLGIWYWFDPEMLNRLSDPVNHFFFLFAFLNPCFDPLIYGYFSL
In short: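 We seeded human GnRHR-expressing HEK293 cells for 18 hours, loaded them with calcium dye for an hour at 37 C, added test compounds, and recorded fluorescence intensity kinetically for three minutes.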

[4] = target: KiSS-1 receptor (Homo sapiens) (UniProt Q969F8); assay: Human kisspeptin (KISS1R) small molecule agonists, calcium flux assay in KISS1R-HEK293 cells (AID 1920064; active means well fitted curve in the direction sought with a large enough effect in the repeat runs; an effect the other way counts as inactive or inconclusive)
KiSS-1 receptor (Homo sapiens), sequence (Q969F8 whole entry, looked up): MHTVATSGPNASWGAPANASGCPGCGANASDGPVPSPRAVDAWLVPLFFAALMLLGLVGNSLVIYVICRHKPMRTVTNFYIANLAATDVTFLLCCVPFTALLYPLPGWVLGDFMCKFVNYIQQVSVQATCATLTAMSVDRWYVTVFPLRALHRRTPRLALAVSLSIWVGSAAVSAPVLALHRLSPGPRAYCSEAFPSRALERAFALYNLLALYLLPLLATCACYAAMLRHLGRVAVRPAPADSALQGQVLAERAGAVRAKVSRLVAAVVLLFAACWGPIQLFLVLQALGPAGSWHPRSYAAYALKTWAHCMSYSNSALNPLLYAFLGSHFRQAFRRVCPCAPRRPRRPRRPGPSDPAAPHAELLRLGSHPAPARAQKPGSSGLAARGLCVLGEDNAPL
In short: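 Kinetic calcium assay, 1 s sampling over 3 min at Ex/Em 480/540, in HEK293 cells engineered with human KISS1R; compounds delivered in DMSO after 1 h dye loading.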

[5] = G protein-coupled receptor (GPCR) small molecule agonists, calcium flux assay: HEK293 wild type cell line counter screen (AID 1920065)
In short: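 Calcium-sensitive dye, loaded 1 h at 37 C into cells cultured 18 h, reports compound-evoked calcium release as fluorescence (Ex/Em 480/540), measured over 3 min. Agonist mode; 15-point titrations, triplicate.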

[6] = p53 small molecule agonists, cell-based qHTS assay with human liver microsomes (AID 1963577)
In short: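 Cells carrying a p53-responsive bla reporter were rested 5 h (37 C, 5% CO2) before compound transfer. Human liver microsomes plus NADPH, 0.5 mg/mL final apiece, supplied metabolism during the 16 h 37 C exposure.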

[7] = p53 small molecule agonists, cell-based qHTS assay with rat liver microsomes (AID 1963578)
In short: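 Fluorescence from a beta-lactamase reporter under a p53 response element was measured after cells had been incubated 16 h at 37 C with test compound and rat liver microsomes plus NADPH (0.5 mg/mL final each).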

[8] = p53 small molecule agonists, cell-based qHTS assay with human liver microsomes: qHTS cell viability counter screen (AID 1963579); further: nearly all actives have a fitted effect of over 45% in size
In short: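 Seed p53RE-bla cells at 4,000 per well; incubate 5 h at 37 C; add compound, human liver microsomes and NADPH; incubate 16 h at 37 C; add CellTiter-Glo; after 30 min at room temperature, read luminescence.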

[9] = p53 small molecule agonists, cell-based qHTS assay with rat liver microsomes: qHTS cell viability counter screen (AID 1963580); further: nearly all actives have a fitted effect of over 45% in size
In short: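 In HCT-116 cells carrying a p53 response element-bla reporter, compounds were metabolically activated in situ by rat liver microsomes with NADPH over 16 h. Cell ATP content then served as the cytotoxicity measure.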

[10] = p53 small molecule agonists, cell-based qHTS assay: qHTS cell viability counter screen (AID 1963581); further: nearly all actives have a fitted effect of over 45% in size; further: potency means the concentration at half of the fitted maximal effect
In short: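 Following 5 h attachment, HCT-116 p53RE-bla cells took up compound for 16 h at 37 C; the reporter was read with B/G FRET substrate (2 h RT), and viability then via CellTiter-Glo ATP luminescence.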

[11] = p53 small molecule agonists, cell-based qHTS assay (AID 1963582; active means well fitted activation curve with a large enough effect in the signal ratio in the repeat runs, not every such curve was filed as active; the % refers to the signal ratio)
In short: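 In this cell-based concentration-response screen, a p53 response element drives beta-lactamase; cells received DMSO-borne compounds after 5 h culture and were incubated a further 16 h before FRET substrate development.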

[12] = target: 5-hydroxytryptamine receptor 2A (Homo sapiens) (UniProt P28223); assay: 5-hydroxytryptamine receptor 2A (HTR2A) small molecule antagonists, cell-based qHTS assay (AID 1963586); further: nearly all actives have a fitted effect of over 45% in size
5-hydroxytryptamine receptor 2A (Homo sapiens), sequence (P28223 whole entry, looked up): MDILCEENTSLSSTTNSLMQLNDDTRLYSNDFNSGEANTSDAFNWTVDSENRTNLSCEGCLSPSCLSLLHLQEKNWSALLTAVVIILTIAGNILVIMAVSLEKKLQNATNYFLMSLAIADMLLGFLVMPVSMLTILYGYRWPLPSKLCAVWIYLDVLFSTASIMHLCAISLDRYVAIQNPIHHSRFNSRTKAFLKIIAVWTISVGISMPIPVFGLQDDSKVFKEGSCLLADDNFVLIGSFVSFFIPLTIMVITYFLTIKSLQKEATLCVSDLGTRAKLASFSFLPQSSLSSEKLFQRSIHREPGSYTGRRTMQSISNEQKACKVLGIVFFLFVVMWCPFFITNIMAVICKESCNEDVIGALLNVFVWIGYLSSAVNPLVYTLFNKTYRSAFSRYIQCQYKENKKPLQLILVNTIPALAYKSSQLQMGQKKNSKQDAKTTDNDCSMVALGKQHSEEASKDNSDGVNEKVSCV
In short: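 Antagonist-mode intracellular calcium assay: DOI (4 nM) added after 5 min compound pre-incubation at room temperature to dye-loaded HTR2A-CHO cells. Fluorescence followed for 3 min, sampled every second.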

[13] = target: 5-hydroxytryptamine receptor 2A (Homo sapiens) (UniProt P28223); assay: 5-hydroxytryptamine receptor 2A (HTR2A) small molecule agonists, cell-based qHTS assay (AID 1963587); further: nearly all actives have a fitted effect of over 30% in size
In short: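 HTR2A-CHO cells, plated 18 h at 37 C/5% CO2, dye-loaded 1 h at 37 C; compounds in DMSO added by pin tool (agonist mode). Intracellular calcium flux read as kinetic fluorescence on FDSS over 2 min at 1 s intervals.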

[14] = target: Muscarinic acetylcholine receptor M1 (Homo sapiens) (UniProt P11229); assay: Cholinergic receptor muscarinic 1 (CHRM1) small molecule antagonists, cell-based qHTS assay (AID 1963588); further: nearly all actives have a fitted effect of over 40% in size
Muscarinic acetylcholine receptor M1 (Homo sapiens), sequence (P11229 whole entry, looked up): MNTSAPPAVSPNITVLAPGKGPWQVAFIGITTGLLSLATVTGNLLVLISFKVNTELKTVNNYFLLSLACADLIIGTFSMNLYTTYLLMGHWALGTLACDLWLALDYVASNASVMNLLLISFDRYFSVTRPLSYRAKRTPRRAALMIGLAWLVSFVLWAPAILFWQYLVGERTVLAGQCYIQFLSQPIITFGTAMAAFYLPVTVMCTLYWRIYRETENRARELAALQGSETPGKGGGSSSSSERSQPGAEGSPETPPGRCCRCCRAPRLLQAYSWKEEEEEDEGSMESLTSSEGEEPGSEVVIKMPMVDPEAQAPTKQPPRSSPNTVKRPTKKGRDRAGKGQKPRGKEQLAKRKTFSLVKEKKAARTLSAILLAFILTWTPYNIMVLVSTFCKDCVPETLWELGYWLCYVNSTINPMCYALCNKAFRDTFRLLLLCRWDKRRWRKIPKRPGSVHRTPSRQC
In short: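 CHRM1-CHO calcium-flux assay, antagonist mode. Cells were seeded 18 h, dye-loaded 1 h at 37 C and given compound for 5 min at RT, then acetylcholine was added at 50nM. FDSS fluorescence was read 3 min; 15 concentrations, three runs.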

[15] = target: Muscarinic acetylcholine receptor M1 (Homo sapiens) (UniProt P11229); assay: Cholinergic receptor muscarinic 1 (CHRM1) small molecule agonists, cell-based qHTS assay (AID 1963589); further: nearly all actives have a fitted effect of over 35% in size; further: potency means the concentration at half of the fitted maximal effect
In short: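 Measures agonist-induced intracellular calcium rise. Stable human CHRM1 CHO line, 1 h dye load at 37 C, compounds from DMSO, kinetic fluorescence read.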

[16] = cAMP Responsive Elements (CRE) small molecule agonists, cell-based qHTS assay (AID 1963590)
In short: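 A CRE-responsive beta-lactamase reporter in HEK 293T cells was used. Treatment ran 3 h at 37 C; detection used LiveBLAzer B/G FRET substrate for 2 h at room temperature.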

[17] = cAMP Responsive Elements (CRE) small molecule antagonists, cell-based qHTS assay (AID 1963591; active means well fitted inhibition curve with a large enough effect in the signal ratio in the repeat runs, not every such curve was filed as active; the % refers to the signal ratio)
In short: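 HEK293T cells carrying a CRE-driven beta-lactamase reporter receive compound and NKH477 (0.25 uM final) for 3 h. Fluorescence from LiveBLAzer B/G FRET substrate is read after 2 h at room temperature.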

[18] = target: Beta-2 adrenergic receptor (Homo sapiens) (UniProt P07550); assay: Adrenergic beta2 receptor (ADRB2) small molecule antagonists, cell-based qHTS assay (AID 1963592); further: series mostly up to about 92 µM; nearly all actives have a fitted effect of over 50% in size
Beta-2 adrenergic receptor (Homo sapiens), sequence (P07550 whole entry, looked up): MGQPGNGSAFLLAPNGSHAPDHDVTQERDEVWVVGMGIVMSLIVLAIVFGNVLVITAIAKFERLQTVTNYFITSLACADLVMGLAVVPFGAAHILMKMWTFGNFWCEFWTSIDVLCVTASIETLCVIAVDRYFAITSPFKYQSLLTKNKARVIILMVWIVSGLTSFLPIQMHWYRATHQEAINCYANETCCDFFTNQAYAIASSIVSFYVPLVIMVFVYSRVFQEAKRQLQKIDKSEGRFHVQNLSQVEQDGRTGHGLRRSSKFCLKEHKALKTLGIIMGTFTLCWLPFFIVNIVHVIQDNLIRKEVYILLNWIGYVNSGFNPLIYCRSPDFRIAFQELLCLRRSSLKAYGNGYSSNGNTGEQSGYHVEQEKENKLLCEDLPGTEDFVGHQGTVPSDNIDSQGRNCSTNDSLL
In short: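 Cells (CHO, stable ADRB2 overexpression) incubated 18-20hr at 37C; compounds added from DMSO; agonist mix (1nM isoproterenol, 100uM IBMX, 25uM Ro-20-1724) added; 0.5hr RT; d2-cAMP and anti-cAMP-cryptate added; 1hr RT; 665/615 nm read.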

[19] = target: Beta-2 adrenergic receptor (Homo sapiens) (UniProt P07550); assay: Adrenergic beta2 receptor (ADRB2) small molecule agonists, cell-based qHTS assay (AID 1963593);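 further: CHO cells stably overexpressing human ADRB2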
In short: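 CHO cells stably over-expressing ADRB2 were plated overnight at 37C, then dosed with compounds plus a stimulation mix containing 100uM IBMX and 25uM Ro-20-1724 for 0.5hr at room temperature. cAMP was measured by HTRF competition, 1hr.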

[20] = target: D(2) dopamine receptor (Homo sapiens) (UniProt P14416); assay: Dopamine D2 receptor (DRD2) small molecule agonists, cell-based qHTS assay (AID 1963594); further: nearly all actives have a fitted effect of over 35% in size
D(2) dopamine receptor (Homo sapiens), sequence (P14416 whole entry, looked up): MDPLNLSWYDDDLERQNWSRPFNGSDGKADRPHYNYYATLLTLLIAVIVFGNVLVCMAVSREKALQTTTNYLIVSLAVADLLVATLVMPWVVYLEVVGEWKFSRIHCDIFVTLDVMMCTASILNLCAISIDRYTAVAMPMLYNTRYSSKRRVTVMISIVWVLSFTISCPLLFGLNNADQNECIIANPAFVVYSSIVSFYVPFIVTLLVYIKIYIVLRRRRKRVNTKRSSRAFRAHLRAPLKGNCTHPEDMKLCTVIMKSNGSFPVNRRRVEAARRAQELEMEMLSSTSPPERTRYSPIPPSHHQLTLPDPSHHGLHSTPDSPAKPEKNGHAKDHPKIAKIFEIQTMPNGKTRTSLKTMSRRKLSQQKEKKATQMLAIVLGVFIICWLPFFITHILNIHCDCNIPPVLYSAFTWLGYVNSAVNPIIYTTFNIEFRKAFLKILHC
In short: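 HEK293 cells stably expressing DRD2 were cultured 24 h at 37 C, then given Ro20-1724 (0.1 mM final) and compounds for 10 min at room temperature. NKH477 (200nM) was then added for 30 min. cAMP was read by HTRF.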

SMILES	Potency [1]	Potency [2]	Potency [3]	Potency [4]	Potency [5]	Potency [6]	Potency [7]	Potency [8]	Potency [9]	Potency [10]	Potency [11]	Potency [12]	Potency [13]	Potency [14]	Potency [15]	Potency [16]	Potency [17]	Potency [18]	Potency [19]	Potency [20]
CSCCC=O	inactive	inactive	inactive	inactive	inactive	inactive	inactive	inactive	inactive	inactive	inactive	inactive	inactive	inactive	inactive	inactive	inactive	inactive	inactive	inactive
COc1nc(N)nc2nc[nH]c12	inactive	inactive	inactive	inactive	inactive	inactive	inactive	inactive	inactive	inactive	inactive	inactive	inactive	inactive	inactive	inactive	inactive	inactive	inactive	inactive
Cn1cc(S(C)=O)c(=O)c2ccc(F)cc21 (stereo not given)	inactive	inactive	inactive	inactive	inactive	inactive	inactive	inactive	inactive	inactive	inactive	inactive	inactive	inactive	inactive	inactive	inactive	inactive	inactive	inactive
O=C1CCC(=O)O1	inactive	inactive	inactive	inactive	inactive	inactive	inactive	inactive	inactive	inactive	inactive	inactive	inactive	inactive	inactive	inactive	inactive	inactive	inactive	inactive
COc1cccc(OC)c1C(=O)N[C@@H]1C(=O)N2[C@@H]1SC(C)(C)[C@@H]2C(=O)O	inactive	inactive	inactive	inactive	inactive	inactive	inactive	inactive	inactive	inactive	inactive	inactive	inactive	inactive	inactive	inactive	inactive	inactive	inactive	inactive
Nc1ccncc1N	inactive	inactive	inactive	inactive	inactive	inactive	inactive	inactive	inactive	inactive	inactive	inactive	inactive	inactive	inactive	inactive	inactive	inactive	inactive	inactive
CCO[Si](C)(C)OCC	inactive	inactive	inactive	inactive	inactive	inactive	inactive	inactive	inactive	inactive	inactive	inactive	inactive	inactive	inactive	inactive	inactive	inactive	inactive	inactive
CCCOCCC	inactive	inactive	inactive	inactive	inactive	inactive	inactive	inactive	inactive	inactive	inactive	inactive	inactive	inactive	inactive	inactive	inactive	inactive	inactive	inactive
O=S(=O)(O)CCN1CCN(CCO)CC1	inactive	inactive	inactive	inactive	inactive	inactive	inactive	inactive	inactive	inactive	inactive	inactive	inactive	inactive	inactive	inactive	inactive	inactive	inactive	inactive
CCOC(=O)c1ccccc1C	inactive	inactive	inactive	inactive	inactive	inactive	inactive	inactive	inactive	inactive	inactive	inactive	inactive	inactive	inactive	inactive	inactive	inactive	inactive	inactive
C=CCCCCCCCCCCCC	inactive	inactive	inactive	inactive	inactive	inactive	inactive	inactive	inactive	inactive	inactive	inactive	inactive	inactive	245 nM (active)	inactive	inactive	inactive	inactive	inactive
C=CC(=O)OCCCCCC	inactive	inactive	inactive	inactive	inactive	inactive	inactive	inactive	inactive	363 nM (active)	inactive	inactive	inactive	inactive	inactive	inactive	inactive	inactive	inactive	inactive
O=[N+]([O-])c1ccc(Oc2ccc([N+](=O)[O-])cc2)cc1	inactive	inactive	inactive	inactive	inactive	inactive	inactive	inactive	inactive	inactive	inactive	inactive	inactive	inactive	inactive	inactive	inactive	inactive	inactive	inactive
C=CCOC(=O)CCCCCCCC	inactive	inactive	inactive	inactive	inactive	inactive	inactive	inactive	inactive	inactive	inactive	inactive	inactive	inactive	inactive	inactive	inactive	inactive	inactive	inactive

Source: PubChem BioAssay (Tox21)
